# A selection: hits, their analogues and other compounds. The true share with any hit is near 14%.
# Giardia FBPA inh-1: inhibitors of Giardia lamblia fructose-1,6-bisphosphate aldolase; purified Giardia FBPA; Potency, µM (highest dose often 59.6 µM), usual class: inhibitors; hit rate 0.71% among 290,000; also: nearly all actives have a fitted effect of over 55% in size
#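 40 nM FBPA preincubated 10 min at RT with compound (up to 57.5 uM final), then substrate plus GAPDH/TPI/NAD/arsenate coupling and diaphorase/resazurin added. Fluorescence read after 20 min at RT, 525/598 nm.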
# NS1 inh: influenza NS1 inhibition. Potency, µM (doses to about 46.1 µM). hit rate 0.4% among 270,000. AID 2326; calls by dose curve; also: actives are rising curves; nearly all actives have a fitted effect of over 50% in size
#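 In this qHTS, NS1 from influenza A is expressed in budding yeast, where it slows growth. Cells are switched from glucose to 2% galactose medium (pH 6.0, -URA), treated with compound, and growth recovery is read at OD600.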
# Cycloheximide cs: counter-screen hit for Shiga toxin inhibitors, cycloheximide. cell reporter, cycloheximide protein synthesis inhibition counterscreen. max response, %. hit rate 12% among 300,000; in the data active = max response mostly above about 13%, no sharp cut-off; inactive = mostly below about 14%; also: read at 38.3 µM for the half of the compounds with a filed dose
# LmPK inhibitor: blocks Leishmania mexicana pyruvate kinase activity; Q27686; purified LmPK, Kinase-Glo ATP luminescence, 1 h; Potency, µM (highest dose often 57.5 µM), actives largely listed as inhibitors; hit rate 0.37% among 290,000; AID 1721
# Target sequence (Q27686 whole entry, looked up): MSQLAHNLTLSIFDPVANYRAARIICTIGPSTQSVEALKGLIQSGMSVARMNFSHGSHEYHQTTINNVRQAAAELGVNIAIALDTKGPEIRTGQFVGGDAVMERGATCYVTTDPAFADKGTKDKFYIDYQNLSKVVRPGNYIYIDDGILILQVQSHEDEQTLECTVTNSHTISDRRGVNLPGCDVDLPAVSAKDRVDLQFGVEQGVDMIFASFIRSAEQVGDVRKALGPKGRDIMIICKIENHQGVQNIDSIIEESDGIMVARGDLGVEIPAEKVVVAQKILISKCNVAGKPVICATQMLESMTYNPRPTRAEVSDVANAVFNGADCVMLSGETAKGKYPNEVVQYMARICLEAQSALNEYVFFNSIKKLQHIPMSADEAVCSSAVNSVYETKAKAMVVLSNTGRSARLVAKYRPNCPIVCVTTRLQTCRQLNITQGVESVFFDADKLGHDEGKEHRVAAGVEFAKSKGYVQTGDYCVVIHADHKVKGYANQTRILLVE
#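 In 50 mM imidazole pH 7.2 with 7 mM MgCl2, LmPK (0.1 nM) turned over PEP (0.5 mM) and ADP (0.1 mM) for 1 h at room temperature. Luciferase read-out of ATP.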
# Shiga toxin inh: inhibitors of Shiga toxin in Vero cells; hit rate 9.2% among 290,000; AID 2315; inhibition, % at 38.7 µM; Vero cells, Shiga toxin protein synthesis inhibition reporter; in the data active = inhibition mostly above about 28%, no sharp cut-off; inactive = mostly below about 43%
# Giardia growth: Giardia lamblia growth inhibition. shares compounds with Giardia FBPA inh-1. Giardia lamblia trophozoite growth inhibition. Potency, µM (doses to about 57.5 µM), usual class: inhibitors. hit rate 5% among 1,500. AID 2785;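 also: trophozoites exposed to compound for 48 h at 37 °C; nearly all actives have a fitted effect of over 70% in size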
# Mammalian tox: toxic to mammalian cells in Giardia aldolase counter-screen; AID 2786; Potency, µM (series often up to 57.5 µM), most hits filed as inhibitors; hit rate 4% among 1,500; mammalian cell viability counter-screen, qHTS; shares compounds with Giardia FBPA inh-1;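 also: Chinese hamster ovary cells used as mammalian cytotoxicity surrogate; viability measured as cellular ATP by luminescence; compound exposure lasted 48 h before reading; nearly all actives have a fitted effect of over 60% in size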
# Giardia FBPA inh-2: confirmation of Giardia fructose-bisphosphate aldolase inhibitors | shares compounds with Giardia FBPA inh-1 | purified Giardia aldolase enzyme activity, qHTS | Potency, µM (titrated, usually from 57.5 µM), hits mostly inhibitors | hit rate 5% among 1,500; also: nearly all actives have a fitted effect of over 45% in size
# Rabbit FBPA inh: selectivity test for Giardia aldolase inhibitors: rabbit aldolase. hit rate 4% among 1,500. Potency, µM (series often up to 57.5 µM), usual class: inhibitors. Rabbit muscle FBPA enzyme inhibition, selectivity counter-screen. shares compounds with Giardia FBPA inh-1; also: nearly all actives have a fitted effect of over 60% in size
# GAPDH coupling: counter-screen for Giardia aldolase inhibitors: GAPDH coupling enzyme | shares compounds with Giardia FBPA inh-1 | GAPDH coupling enzyme counterscreen, biochemical, qHTS | Potency, µM (titrated, usually from 57.5 µM), actives largely listed as inhibitors | hit rate 6% among 1,500 | AID 2795; also: nearly all actives have a fitted effect of over 55% in size
# A number is an active result; . = inactive; ? = inconclusive; / = no result shown; [ ] = another dose, or the depositor's remark. Unless noted, calls follow the shape of the dose curve; as a rule, active = well fitted curve in the direction sought with a large enough effect; inconclusive = small, poorly fitted or top-dose-only effect, or another doubt; inactive = no such curve, though single readings can be large; an effect the other way counts as inactive or inconclusive.
SMILES,Giardia FBPA inh-1,NS1 inh,Cycloheximide cs,LmPK inhibitor,Shiga toxin inh,Giardia growth,Mammalian tox,Giardia FBPA inh-2,Rabbit FBPA inh,GAPDH coupling
CC(=O)NNC(=O)c1sc(=S)n2c1[nH]c(=O)c1sccc12,17.7µM,/,.,.,.,.,.,.,?,.
Cc1ccccc1NC(=S)NNC(=O)c1ccco1,7.94µM,.,31.8,.,52.5,?,.,.,.,.
COCc1cc(C)nc(SCC(=O)Nc2ccc(N3CCOCC3)cc2)c1C#N,.,.,.,.,.,/,/,/,/,/
CC(=N\NC(=O)c1ccc([N+](=O)[O-])cc1)/C(=N/O)C(=O)Nc1ccccc1,.,.,.,.,.,/,/,/,/,/
O=C(CCC1N=C2c3ccccc3N=C(SCc3ccccc3Cl)N2C1=O)NCc1ccco1 (centres undefined),.,?,.,.,.,/,/,/,/,/
COc1ccccc1CN1CCN(Cc2ccco2)CC1,15.8µM,.,.,.,.,.[10.4 µM],.,.,.,.
CCN(Cc1nc2ccccc2c(=O)[nH]1)Cc1nc2ccsc2c(=O)[nH]1,0.79µM,.,.,.,.,.,.,.,.,?
Cc1ccc(C)c(N2CCN(CCN3CCCCC3)CC2)c1,15.8µM,.,.,.,.,?,.,.,.,.
CC1=NN(C(N)=S)C(C)(C)C1,11.2µM,.,.,.,.,.,.,.,.,.
O=C(CN1CCOCC1)N1CCCc2ccccc21,12.6µM,.,.,.,.,?,.,.,.,.
Cc1cc(C)c(NC(=S)NC(CO)(CO)CO)c(C)c1,.,.,.,.,.,/,/,/,/,/
O=C(NC(=S)N(CCO)Cc1ccccc1)c1cc(Br)ccc1Cl,15.8µM,.,.,.,.,.[10.4 µM],.,.,.,.
COc1ccc(CNC(=O)Cn2ncn3c(cc4ccccc43)c2=O)cc1,.,.,.,.,.,/,/,/,/,/
O=C(O)c1c(-c2c3ccc(=O)cc-3oc3cc(O)ccc23)cc2ccccc2c1-c1ccccc1,/,.,/,/,/,/,/,/,/,/
O=C(NC1CCCC1)C1CCN(S(=O)(=O)c2ccccc2)CC1,.,.,.,.,.,/,/,/,/,/
O=C(Nc1ccc(Cl)cn1)Nc1ccc(Cl)cn1,.,/,.,.,.,/,/,/,/,/
O=C(C1=C(O)C(=O)N(c2nccs2)C1c1ccccc1)c1cc2ccccc2o1 (centres undefined),16µM,.,44,.,59,.,.,.,.,.
CC1CCN(C(=O)CN(c2ccc3c(c2)OCO3)S(C)(=O)=O)CC1,.,?,.,.,.,/,/,/,/,/
Cc1cc(C)n(C(=O)CNC(=O)c2cccc(F)c2)n1,.,.,.,.,.,/,/,/,/,/
CC(C)OC(=O)CNc1n[nH]c(=S)[nH]c1=O,4.46µM,.,.,.,.,.,.,.,.,.
CCSC1=N/C(=C\c2ccc(-c3ccccc3[N+](=O)[O-])o2)C(=O)S1,?,.,.,.,.,.,.,.,.,.
CCN(CC(=O)Nc1ccccc1OC)CC(=O)Nc1ccccc1-c1ccccc1,17.7µM,/,.,.,.,.,.,.,.,.
Nc1c2c(nc3ccc(Br)cc13)N(C1CCCCC1)CC2,17.7µM,/,.,.,.,5.01µM,.,.,.,.
O=C(N/N=C/c1c[nH]c2ccccc12)c1cc(-c2ccccc2)n[nH]1,.,.,.,.,.,/,/,/,/,/
CSc1ccc(CCNC(=O)Cn2ncc3c([nH]c4ccccc43)c2=O)cc1,.,.,.,.,.,/,/,/,/,/
SMILES,Giardia FBPA inh-1,NS1 inh,Cycloheximide cs,LmPK inhibitor,Shiga toxin inh,Giardia growth,Mammalian tox,Giardia FBPA inh-2,Rabbit FBPA inh,GAPDH coupling
CC[C@H](C)[C@H](NC(=O)[C@H](CCC(=O)O)NC(=O)[C@@H](N)CO)C(=O)N[C@@H](CCC(N)=O)C(=O)N[C@@H](CC(C)C)C(=O)N[C@@H](CCSC)C(=O)N[C@@H](Cc1cnc[nH]1)C(=O)N[C@@H](CC(N)=O)C(=O)N[C@@H](CC(C)C)C(=O)NCC(=O)N[C@@H](CCCCN)C(=O)N[C@@H](Cc1cnc[nH]1)C(=O)N[C@@H](CC(C)C)C(=O)N[C@@H](CC(N)=O)C(=O)N[C@@H](CO)C(=O)N[C@@H](CCSC)C(=O)N[C@@H](CCC(=O)O)C(=O)N[C@@H](CCCNC(=N)N)C(=O)N[C@H](C(=O)N[C@@H](CCC(=O)O)C(=O)N[C@@H](Cc1c[nH]c2ccccc12)C(=O)N[C@@H](CC(C)C)C(=O)N[C@@H](CCCNC(=N)N)C(=O)N[C@@H](CCCCN)C(=O)N[C@@H](CCCCN)C(=O)N[C@@H](CC(C)C)C(=O)N[C@@H](CCC(N)=O)C(=O)N[C@@H](CC(=O)O)C(=O)N[C@H](C(=O)N[C@@H](Cc1cnc[nH]1)C(=O)N[C@@H](CC(N)=O)C(=O)N[C@@H](Cc1ccccc1)C(=O)O)C(C)C)C(C)C,.,/,.,/,.,/,/,/,/,/
NNC(=O)c1ccc(COc2ccc(Br)cc2)o1,.,.,.,.,.,/,/,/,/,/
COc1cccc(-c2cc(=O)c3cc(NC(=O)c4ccc(Cl)cc4)ccc3[nH]2)c1,.,.,.,.,.,/,/,/,/,/
Cc1noc(C)c1-c1nc(NCCN2CCOCC2)c2ccccc2n1,.,/,/,/,/,/,/,/,/,/
COc1ccc(C)cc1NC(=O)C(NCC(O)c1ccccc1)c1ccccc1 (centres undefined),12.6µM,.,.,.,.,.,.,.,.,.
c1ccc(-c2cn(C[C@H]3CC[C@H](Cn4cc(-c5ccccn5)nn4)O3)nn2)nc1,.,.,.,.,.,/,/,/,/,/
CCCCC1(C)NC(=S)N2N1C(=S)NC2(C)CCCC (centres undefined),15.8µM,.,.,.,.,?,.,.,.,.
Fc1ccc(-n2c(=S)[nH]c3cccnc32)cc1,17.8µM,.,.,.,.,.,.,.,.,.
CCOC(=O)N1CCC(N2C(=O)c3ccc(C(=O)Nc4ccc(OC)c(OC)c4)cc3C2=O)CC1,.,.,.,.,.,/,/,/,/,/
CN(C)CCCNS(=O)(=O)c1ccc(NC2CCCCCC2)c([N+](=O)[O-])c1,/,.,.,.,.,/,/,/,/,/
CCc1cc2c(=O)c(-c3nc4ccccc4n3C)c(C)oc2c(CN(CC)CC)c1O,.,.,.,.,.,/,/,/,/,/
Cc1ccc2nc(CCc3nc4ccc(C)cc4o3)oc2c1,.,.,.,.,.,/,/,/,/,/
CCCCCn1cnc2c(=S)nc(N)[nH]c21,2.81µM,.,.,.,.,.,.,.,.,.
Cc1cccc(NC2=C/C(=N/S(=O)(=O)c3cccs3)c3ccccc3C2=O)c1,0.199µM,.,14.5,.,.,15.8µM,20µM,?,.,2.51µM
CNC(=O)c1cccc(N2CCCC2=O)c1,.,.,.,.,.,/,/,/,/,/
CCCCc1c(O)nc(SC2CC(=O)N(c3ccc(C(=O)OCC)cc3)C2=O)[nH]c1=O (centres undefined),7.08µM,.,.,.,.,.[10.4 µM],.,.,.,.
COc1cc(CN2CCN(Cc3ccco3)CC2)cc(OC)c1,14.1µM,.,.,.,.,?,.,.,.,.
N#C/C(=C(/O)COC(=O)c1ccc(O)cc1)c1nc2ccccc2[nH]1,9.98µM,.,.,.,.,.,.,.,.,.
CCC(C)NCCOc1cc(C)cc(C)c1C (centres undefined),16µM,.,.,.,.,.,.,.,.,.
COc1ccc(CN2CCN(Cc3ccco3)CC2)c(OC)c1,12.6µM,?,.,.,.,?,.,.,.,.
Cc1ccc(NC(=O)Cn2cc([N+](=O)[O-])nc2C)cc1C,.,.,.,.,.,/,/,/,/,/
O=C(Oc1c(CN2CCOCC2)cc(Cl)c2cccnc12)c1ccccc1F,15.8µM,/,.,.,.,7.94µM,7.94µM,?,?,.
CCOC(=O)CCN1C(=O)[C@H]2[C@H]3[C@H](O)[C@H](O)C/C(=N/O[C@@H]4O[C@@H](COC(C)=O)[C@@H](OC(C)=O)[C@@H](OC(C)=O)[C@H]4OC(C)=O)[C@@H]3CC[C@@H]2C1=O,.[12.9 µM],/,/,/,/,/,/,/,/,/
CN(CCOc1ccccc1)CC(=O)Nc1ccc(Cl)c(S(=O)(=O)N(C)C)c1,16µM,/,.,.,.,.[10.4 µM],.,.,.,.
COc1ccc(-c2ccc(-c3noc(-c4ccccc4)n3)c(OC)n2)cc1,.,?,.,.,.,/,/,/,/,/
COc1ccc(OCCN(C)CC(=O)Nc2c(C)cccc2C)cc1,14µM,.,.,.,.,.[10.4 µM],.,.,.,.
